Assay outcomes as filed in PubChem BioAssay.
LmPK inhibitor = inhibitors of Leishmania mexicana pyruvate kinase; 0.37% of 290,000 active; purified LmPK, Kinase-Glo ATP luminescence, 1 h; Potency, µM (top dose mostly 57.5 µM), for inactives: top-dose activity change, negative = inhibition, most hits filed as inhibitors; AID 1721; also: % is scaled to controls: 0 for no effect and ±100 for the full control effect
Target sequence (Q27686 whole entry, looked up): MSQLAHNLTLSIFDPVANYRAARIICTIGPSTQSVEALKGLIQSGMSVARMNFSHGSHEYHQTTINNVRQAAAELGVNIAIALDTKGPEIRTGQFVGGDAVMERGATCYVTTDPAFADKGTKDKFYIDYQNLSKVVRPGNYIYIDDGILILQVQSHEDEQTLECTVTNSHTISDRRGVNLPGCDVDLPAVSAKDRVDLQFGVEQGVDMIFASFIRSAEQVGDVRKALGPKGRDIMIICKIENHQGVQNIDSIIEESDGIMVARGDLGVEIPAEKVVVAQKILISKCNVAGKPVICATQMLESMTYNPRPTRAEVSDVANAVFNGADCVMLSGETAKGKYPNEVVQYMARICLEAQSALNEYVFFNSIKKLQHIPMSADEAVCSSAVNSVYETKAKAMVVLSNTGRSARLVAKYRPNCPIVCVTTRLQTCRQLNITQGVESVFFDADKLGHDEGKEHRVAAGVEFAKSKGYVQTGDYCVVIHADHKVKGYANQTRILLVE
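qHTS format; LmPK 0.1 nM; substrates PEP 0.5 mM and ADP 0.1 mM. One-hour room-temperature incubation, then coupled luciferase luminescence; 0.5 nM enzyme wells mark activation.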
SARS PLpro yeast = blocks SARS-CoV papain-like protease in a yeast assay | S. cerevisiae expressing SARS-CoV PLpro, growth rescue | Potency, µM (titrated, usually from 32.9 µM), for the others: top-dose activity, positive = growth rescue, hits mostly activators | 0.19% of 330,000 active; calls by dose curve; also: 0% is about no effect; nearly all actives have a fitted effect of over 55% in size
Tb PYK inh = inhibitors of Trypanosoma brucei pyruvate kinase. Q57TT1. TbPYK enzyme, Kinase-Glo Plus ATP luminescence, 45 min. Potency, µM (series often up to 76.8 µM), without a hit: at the top dose activity, negative = inhibition, most hits filed as inhibitors. 0.12% of 410,000 active; also: % is scaled to controls: 0 for no effect and ±100 for the full control effect; nearly all actives have a fitted effect of over 50% in size
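Glycolytic pyruvate kinase of T. brucei was incubated with substrate, test compound and 130 uM ADP for 45 minutes at room temperature. Luminescent Kinase-Glo Plus signal was measured after 10 minutes.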
Sm TGR block = inhibitors of Schistosoma mansoni thioredoxin glutathione reductase; purified TGR, DTNB reduction, TNB absorbance 405 nm; Potency, µM (doses to about 114 µM), without a hit: top-dose activity change, negative = inhibition, usual class: inhibitors; 3% of 360,000 active; AID 485364; also: % is scaled to controls: 0 for no effect and ±100 for the full control effect; nearly all actives have a fitted effect of over 60% in size
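First, TGR (20 nM dispensed) and NADPH were mixed with compound. Second, a 15 min room-temperature incubation followed. Third, further NADPH and then DTNB were added to start the reaction. Finally, TNB absorbance was monitored kinetically.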
NS1 function inh = inhibitors of influenza NS1 protein function; Potency, µM (titrated, usually from 46.1 µM), for inactives: at the top dose activity, positive = more growth; 0.4% of 270,000 active; AID 2326; calls by dose curve; also: actives are rising curves; nearly all actives have a fitted effect of over 50% in size
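Compounds were scored for reversing the slow growth caused by influenza A NS1 in S. cerevisiae, measured by optical density at 600 nm. Assay medium contained 2% galactose at pH 6.0; NS1-free yeast of the same strain were the positive control.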
RE007 growth inh = less growth of the S. pombe RE007 Vpr strain | S. pombe RE007 Vpr strain, BacTiter-Glo ATP luminescence, 24 h | Potency, µM (series often up to 92.2 µM), for the others: at the highest dose activity change, negative = less growth, hits mostly inhibitors | AID 651644 | 0.21% of 360,000 active; active = well fitted falling curve with a large enough effect; inconclusive = small, poorly fitted or top-dose-only effect; inactive = no such curve, though single readings can be large or run the other way; also: % is scaled to controls: 0 for no effect and ±100 for the full control effect; nearly all actives have a fitted effect of over 50% in size
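Fission yeast RE007 carrying one integrated HIV-1 vpr copy, seeded at OD 0.01 in PMG+AL medium with 23 nL pinned compound. Grown 24 h at 30 degrees; viability read by BacTiter-Glo luminescence after 5 min.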
* marks the source's active call; other numbers are inactive results; ? = inconclusive; · = no result given. Rows were chosen to be rich in hits. Some 3.3% of all compounds tested hit in one or more screens of this group. Unless noted, calls follow the shape of the dose curve; as a rule, active = well fitted curve in the direction sought with a large enough effect; inconclusive = small, poorly fitted or top-dose-only effect, or another doubt; inactive = no such curve, though single readings can be large; an effect the other way counts as inactive or inconclusive. Potency is read from the fitted curve at half-maximal effect.

SMILES	LmPK inhibitor	SARS PLpro yeast	Tb PYK inh	Sm TGR block	NS1 function inh	RE007 growth inh
Cc1ccc(/C=C/C(=O)NCc2ccc3c(c2)OCO3)o1	0%	-25%	?	13µM*	13%	16%
COC(=O)c1cc(NCc2ccc3c(c2)OCO3)ccc1N1CCOCC1	-1%	1%	-8%	50µM*	0%	9%
Cc1cccc(C)c1N(CCCc1cccnc1)C(=O)[C@@H](C)N	·	·	-4%	·	·	·
COc1cccc(CNC(=O)Cc2csc3ccccc23)c1OC	·	·	-2%	1%	·	·
COc1ccc(C(C)=O)cc1CN(C)C	-1%	·	1%	5µM*	-3%	-15%
CC(C)(C)c1cc(C(=O)NN)n(Cc2ccc(F)cc2)n1	10%	0%	6%	13%	?	1%
O=C1CSc2ccc(S(=O)(=O)CCC(=O)NC3CCCCC3)cc2N1	-1%	2%	-3%	22µM*	7%	7%
COc1cccc(-c2nc(SCC(=O)NCC3CCCO3)c(-c3ccc(Cl)cc3)[nH]2)c1 (stereo not drawn)	·	·	0%	0%	·	·
CCOc1ccc(N2C(=O)C3C(c4ccccc4F)NN(C(=O)c4ccc(C)cc4)C3C2=O)cc1 (stereo not drawn)	1%	-3%	3%	50µM*	5%	5%
O=C1c2cccc3cccc(c23)C(=O)N1CCCc1n[nH]c(=S)n1-c1ccccc1	-5%	0%	7.1µM*	·	11%	1%
O=C(CC1SC(=O)N(c2ccccc2)C1=O)Nc1ccc(Cl)cc1 (stereo not drawn)	3%	-6%	-6%	4µM*	10%	0%
Cc1cc(C(=O)COC(=O)c2cc(Cl)c(O)c(Cl)c2)c(C)n1C	·	1%	3%	50µM*	·	-10%
CCCCNC(=O)N(O)C1N(/N=C/c2ccco2)C(=S)SC1(C)C (stereo not drawn)	·	-2%	5%	28µM*	·	-2%
Cc1ccc(-c2cc(-c3ccc(F)cc3)nc(N)c2C#N)o1	-1%	-8%	-17%	5.6µM*	-32%	-10%
O=C(O)c1ccc(Cn2cc(/C=C\[N+](=O)[O-])c3ccccc32)o1	-4%	-2%	-7%	3.2µM*	25%	0%
Cc1nc([N+](=O)[O-])c(Br)n1CC(=O)c1ccc(Cl)cc1	1%	-24%	-5%	7.1µM*	-83%	-1%
O=[N+]([O-])c1cc(C2Nc3cccc4cccc(c34)N2)ccc1Cl	-3%	-1%	-8%	-26%	21%	·
O=C(CCS(=O)(=O)c1cccc2nonc12)NCc1ccc(Cl)cc1	7%	2%	2%	35µM*	·	-4%
Oc1c(C(c2ccccc2F)N2CCN(c3ccccc3F)CC2)sc2nc(-c3ccco3)nn12 (stereo not drawn)	·	·	2%	-1%	·	·
CC1CCc2c(sc(NC(=O)c3cc(-c4cccc(Cl)c4)on3)c2C(N)=O)C1 (stereo not drawn)	·	·	0%	3%	·	·
c1ccc(-c2nc3nc4ccccc4nc3n2Cc2ccco2)cc1	-7%	-11%	3%	10µM*	-81%	-8%
COC(=O)N1C(=O)[C@](Cc2ccccc2)(c2ccccc2)N1C(=O)OC	-8%	-1%	-1%	3.5µM*	14%	2%
CN1CCN(C(=O)C2=C[C@@H](c3csc4ccccc34)C[C@@H](OCCCCO)O2)CC1	1%	0%	-4%	45µM*	-2%	1%
Cc1ccc(-n2nc(-c3ccco3)cc2C(=O)O)c(C)c1	9%	5%	-6%	11µM*	?	-10%
CC(=O)c1c(C)oc2c(Br)cc(NS(=O)(=O)c3ccc(Br)cc3)cc12	·	·	4%	5.6µM*	·	·
O=C(NCc1ccco1)c1c[nH]c2ccc(S(=O)(=O)Nc3ccc(F)cc3F)cc2c1=O	·	·	-2%	?	·	·
COc1ccc(S(=O)(=O)N2CCCCCC2)cc1NC(=O)CC1OC(=O)c2ccccc21 (stereo not drawn)	·	1%	-14%	40µM*	·	-20%
CC(=O)Oc1ccc(N2C(=O)C3C4C=CC(C5CC45)C3C2=O)cc1[N+](=O)[O-] (stereo not drawn)	0%	-55%	-13%	10µM*	-13%	-1%
O=C(CC(Nc1ccc(F)cc1)C(=O)OCC(=O)c1cccs1)c1ccccc1 (stereo not drawn)	1%	-20%	4%	8.9µM*	-28%	?
